Data on 28 sequences can be found in the supplement of paper PMC12645437, “Orthogonal IMiD-Degron Pairs Induce Selective Protein Degradation in Cells” (ACS Chemical Biology, 2025).

For this assay, the target named is T1, CRBN, Q96SW2.
T1 chain: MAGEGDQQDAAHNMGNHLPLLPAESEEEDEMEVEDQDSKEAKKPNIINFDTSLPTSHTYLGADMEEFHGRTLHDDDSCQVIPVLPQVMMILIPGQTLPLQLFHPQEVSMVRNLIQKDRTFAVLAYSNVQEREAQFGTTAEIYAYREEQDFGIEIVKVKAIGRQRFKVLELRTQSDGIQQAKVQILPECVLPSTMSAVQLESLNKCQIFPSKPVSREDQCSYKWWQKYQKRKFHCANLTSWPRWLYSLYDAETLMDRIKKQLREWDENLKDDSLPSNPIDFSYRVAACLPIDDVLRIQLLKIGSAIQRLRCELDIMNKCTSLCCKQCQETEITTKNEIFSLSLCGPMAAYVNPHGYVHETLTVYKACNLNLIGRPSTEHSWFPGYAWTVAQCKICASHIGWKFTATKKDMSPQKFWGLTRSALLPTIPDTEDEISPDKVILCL
The assay is described as follows: log2 fold change of degron read counts, EGFP-low vs EGFP+ sorted cells (limma voom), compound-induced degradation; higher = more compound-induced degradation of the degron-EGFP fusion; degrons are variants of IKZF1/3 zinc finger 2; compound dose not given here. Conditions: Jurkat, 18 h.

The mark [1] stands for this setting: compound: compound 19 (5-tert-butyl-thalidomide).
[2] abbreviates: compound: compound 22 (5-morpholino-thalidomide).
[3] abbreviates: compound: compound 33 (diphenyl IMiD analogue).

Whole data set: some 8,300 sequences, median “log2 fold change of degron read counts, EGFP-low vs EGFP+ sorted cells (limma voom), compound-induced degradation” near -1.1, cut for the highest 2% near 3.2. This excerpt belongs to a sample that is enriched for the highest values.
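Further: pooled lentiviral library of zinc finger degron-EGFP fusions in mCherry-positive Jurkat cells, FACS-sorted after compound exposure, with degron abundance counted by next-generation sequencing.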

For the sequence LECNQCGFWCTQKGNLLRHIKL [46L_47E_49N_50Q_52G_53F_54W_55C_67L_, Q9UKT9], the “log2 fold change of degron read counts” value reads like this: under setting [1], -1.99; under setting [2], -1.69; under setting [3], -1.79; (compound: thalidomide) -1.63.
The corresponding values for FYCDICGAVFTQKGNLLRHIKL [46F_47Y_49D_50I_52G_53A_54V_55F_67L_, Q9UKT9] are 2.92, 2.45, 1.34 and -1.18.
The corresponding values for FCCNQCGRTFTQKGNLLRHIKL [46F_47C_49N_50Q_52G_53R_54T_55F_67L_, Q9UKT9] are -2.96, -2.98, -2.8 and -2.49.
The corresponding values for FKCNQCGRHFTQKGNLLRHIKL [46F_47K_49N_50Q_52G_53R_54H_55F_67L_, Q9UKT9] are -2.42, -3.25, -2.92 and -2.39.
In the case of FICEICGAFFTQKGNLLRHIKL [46F_47I_49E_50I_52G_53A_54F_55F_67L_, Q9UKT9], the “log2 fold change of degron read counts” value under setting [1] was -1.14, the “log2 fold change of degron read counts” value under setting [2] was determined as 0.177, the “log2 fold change of degron read counts” value under setting [3] was determined as 1.46 and the “log2 fold change of degron read counts” value (compound: thalidomide) was determined as 0.874.
The corresponding values for FECSVCGHCFTQKGNLLRHIKL [46F_47E_49S_50V_52G_53H_54C_55F_67L_, Q9UKT9] are -2.85, -3.1, -2.83 and -3.04.
The corresponding values for FCCNVCGAVFTQKGNLLRHIKL [46F_47C_49N_50V_52G_53A_54V_55F_67L_, Q9UKT9] are -1.07, -0.182, 1.49 and -0.139.
Regarding FVCNQCGHYFTQKGNLLRHIKL [46F_47V_49N_50Q_52G_53H_54Y_55F_67L_, Q9UKT9], the “log2 fold change of degron read counts” value reads like this: under setting [1], -3.08; under setting [2], -3.34; under setting [3], -2.73; (compound: thalidomide) -2.44.
The corresponding values for FFCNQCGHDFTQKGNLLRHIKL [46F_47F_49N_50Q_52G_53H_54D_55F_67L_, Q9UKT9] are -3.06, -4.05, -2.94 and -2.8.
Turning to FTCEVCGACFTQKGNLLRHIKL [46F_47T_49E_50V_52G_53A_54C_55F_67L_, Q9UKT9], the “log2 fold change of degron read counts” value was 1.37 under setting [1], 2.52 under setting [2], 2.51 under setting [3] and 2.66 (compound: thalidomide).
The corresponding values for FICEVCGACFTQKGNLLRHIKL [46F_47I_49E_50V_52G_53A_54C_55F_67L_, Q9UKT9] are -0.743, 2.1, 2.52 and 2.75.
The corresponding values for FYCEVCGACFTQKGNLLRHIKL [46F_47Y_49E_50V_52G_53A_54C_55F_67L_, Q9UKT9] are 3.74, 3.85, 3.1 and 1.37.
The corresponding values for FMCEVCGACFTQKGNLLRHIKL [46F_47M_49E_50V_52G_53A_54C_55F_67L_, Q9UKT9] are -0.094, 0.00255, 2.45 and 1.45.
In the case of FRCEVCGACFTQKGNLLRHIKL [46F_47R_49E_50V_52G_53A_54C_55F_67L_, Q9UKT9], the “log2 fold change of degron read counts” value runs as follows: under setting [1], -0.334; under setting [2], -0.2; under setting [3], 1.72; (compound: thalidomide) 1.5.
The corresponding values for FVCEVCGACFTQKGNLLRHIKL [46F_47V_49E_50V_52G_53A_54C_55F_67L_, Q9UKT9] are -0.0594, 1.78, 2.4 and 2.7.
The corresponding values for FSCEVCGACFTQKGNLLRHIKL [46F_47S_49E_50V_52G_53A_54C_55F_67L_, Q9UKT9] are 3.26, 2.28, 2.54 and 1.34.
The corresponding values for FQCEVCGACFTQKGNLLRHIKL [46F_47Q_49E_50V_52G_53A_54C_55F_67L_, Q9UKT9] are 0.807, 2.69, 2.23 and 3.69.
As to FLCEVCGACFTQKGNLLRHIKL [46F_47L_49E_50V_52G_53A_54C_55F_67L_, Q9UKT9], the “log2 fold change of degron read counts” value was 0.437 under setting [1], -0.686 under setting [2], 1.57 under setting [3] and 1.59 (compound: thalidomide).
As for LGCEICGFPCTQKGNLLRHIKL [46L_47G_49E_50I_52G_53F_54P_55C_67L_, Q9UKT9], the “log2 fold change of degron read counts” value is, setting by setting: under setting [1], -1.16; under setting [2], -1.81; under setting [3], -2.14; (compound: thalidomide) -1.69.
On to FECEICGRNFTQKGNLLRHIKL [46F_47E_49E_50I_52G_53R_54N_55F_67L_, Q9UKT9], for which the “log2 fold change of degron read counts” value is -2.61 under setting [1], -2.28 under setting [2], -0.395 under setting [3] and -0.731 (compound: thalidomide).
For the sequence LMCEICGFFCTQKGNLLRHIKL [46L_47M_49E_50I_52G_53F_54F_55C_67L_, Q9UKT9], the “log2 fold change of degron read counts” value is, setting by setting: under setting [1], -0.461; under setting [2], -0.234; under setting [3], 1.75; (compound: thalidomide) 0.617.
The corresponding values for FNCEICGHGFTQKGNLLRHIKL [46F_47N_49E_50I_52G_53H_54G_55F_67L_, Q9UKT9] are -2.44, -2.67, -3.6 and -2.95.
The corresponding values for FTCPVCGAQFTQKGNLLRHIKL [46F_47T_49P_50V_52G_53A_54Q_55F_67L_, Q9UKT9] are 0.0342, 2.63, 2.78 and 2.72.
FKCPICGHLFTQKGNLLRHIKL [46F_47K_49P_50I_52G_53H_54L_55F_67L_, Q9UKT9]: the “log2 fold change of degron read counts” value is, setting by setting: under setting [1], -2.52; under setting [2], -3; under setting [3], -3.86; (compound: thalidomide) -2.43.
The corresponding values for FTCNVCGAGFTQKGNLLRHIKL [46F_47T_49N_50V_52G_53A_54G_55F_67L_, Q9UKT9] are -0.827, -0.181, 0.811 and 0.259.
The corresponding values for LQCEICGFDCTQKGNLLRHIKL [46L_47Q_49E_50I_52G_53F_54D_55C_67L_, Q9UKT9] are -2.82, -2.45, -2.23 and -1.2.
The corresponding values for LTCNQCGFQCTQKGNLLRHIKL [46L_47T_49N_50Q_52G_53F_54Q_55C_67L_, Q9UKT9] are -2.38, -2.53, -1.48 and -1.47.
On to FRCDICGAYFTQKGNLLRHIKL [46F_47R_49D_50I_52G_53A_54Y_55F_67L_, Q9UKT9], for which the “log2 fold change of degron read counts” value under setting [1] is -1.87, the “log2 fold change of degron read counts” value under setting [2] was -1.92, the “log2 fold change of degron read counts” value under setting [3] is -0.0846 and the “log2 fold change of degron read counts” value (compound: thalidomide) was 0.62.
